Four compounds from PubChem BioAssay (NCATS) can be followed below.

The nature of experiment [1]: qHTS to identify inhibitors of the type 1 interferon - major histocompatibility complex class I in skeletal muscle: primary screen against the NCATS Mechanism Interrogation Plate v5.0 (MIPE) Libary (AID 1347411).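 Note: plate controls were vehicle for no effect and reference inhibitor for full effect; nearly all actives have a fitted effect of over 65% in size.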 In a few lines:
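Cells were genome-edited human myoblasts carrying a HiBit tag on endogenous HLA-B. They were treated with IFN-beta (4.0 ng/ml) and titrated compounds (top 46 uM) for 24 hrs before lytic HiBiT detection.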
(Quantitative high-throughput screening tests each substance at several concentrations.)

Experiment [2] in a line: Primary qHTS for inhibitors of nuclear receptor binding SET domain protein 2 (NSD2) in an isogenic RCH-ACV NSD2 p.E1099K mutant (9B) (AID 1645876). Note: nearly all actives have a fitted effect of over 70% in size. Note: potency is the fitted concentration of half-maximal effect.
Experiment [3] has as its target Glutathione peroxidase 1 (Homo sapiens) (UniProt P07203). Briefly: Primary qHTS Assay for Inhibitors of Recombinant Selenoprotein Glutathione Peroxidase 1 (GPX1) (AID 1845191). Note: nearly all actives have a fitted effect of over 65% in size. In a few lines: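 GR-coupled assay: compounds preincubated 30 min at room temperature with GPX1, then reaction started with CHP; final 10 nM GPX1, 1 mM GSH, 0.5 mM CHP, 0.5 mM NADPH, 100 nM GR, 0.01% BSA, pH 7.5 Tris buffer. NADPH fluorescence (340/450 nm) read at 0 and 15 min.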

In experiment [4] the target is Phospholipid hydroperoxide glutathione peroxidase GPX4 (Homo sapiens) (UniProt P36969). Briefly: Primary qHTS Assay for Inhibitors of Recombinant Selenoprotein Glutathione Peroxidase 4 (GPX4) (AID 1845192). Note: series mostly up to about 50 µM; % is set by controls: 0 for no effect and ±100 for the full control effect; nearly all actives have a fitted effect of over 65% in size. Conditions: outcome: dose series up to 50 µM unless noted. The method, boiled down: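 GR-coupled assay: recombinant GPX4 preincubated 30 min with compound at room temperature; final 200 nM GPX4, 1 mM GSH, 0.5 mM cumene hydroperoxide, 0.5 mM NADPH, 100 nM GR, 0.01% BSA, pH 7.5 Tris. NADPH fluorescence (340/450 nm) read at 0 and 15 min.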
Phospholipid hydroperoxide glutathione peroxidase GPX4 (Homo sapiens), sequence (P36969 whole entry, looked up): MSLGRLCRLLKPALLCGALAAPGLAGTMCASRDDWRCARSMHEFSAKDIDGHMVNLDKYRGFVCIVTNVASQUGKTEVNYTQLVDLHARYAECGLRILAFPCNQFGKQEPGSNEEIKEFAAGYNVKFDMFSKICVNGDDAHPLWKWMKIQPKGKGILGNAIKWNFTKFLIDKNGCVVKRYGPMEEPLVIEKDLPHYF

Experiment [5] in a line: qHTS drug screen for cell cycle checkpoint inhibitors in PARPi-resistant BRCA-mutant ovarian cancer cell lines. (AID 1963452; calls by dose curve). Conditions: PEO1/OlaR viability, CellTiter-Glo luminescence, 96 h, stronger effect = lower value. In a few lines:
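PEO1, PEO4 and PEO1/OlaR ovarian cancer cells, 600 per well, exposed 96 h at 37C to a dilution series. Viability read by CellTiter-Glo luminescence, normalized to DMSO and empty wells; activity summarized as Z-AUC.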

A short description of experiment [6]: Primary qHTS for inhibitors of nuclear receptor binding SET domain protein 2 (NSD2) in an RCH-ACV wild type WT cells (2C) (AID 1645877). Note: % is set by controls: 0 for no effect and ±100 for the full control effect; nearly all actives have a fitted effect of over 70% in size.
[7] abbreviates: measured here: PEO1 parental Z-AUC.

Results filed as inconclusive are left out. The source made the active and inactive calls. Unless noted, calls come from the whole dose curve; as a rule, active = well fitted curve in the direction sought with a large enough effect; inconclusive = small, poorly fitted or top-dose-only effect, or another doubt; inactive = no such curve, though single readings can be large; an effect the other way counts as inactive or inconclusive.

Glutathione peroxidase 1 (Homo sapiens), sequence (P07203 whole entry, looked up): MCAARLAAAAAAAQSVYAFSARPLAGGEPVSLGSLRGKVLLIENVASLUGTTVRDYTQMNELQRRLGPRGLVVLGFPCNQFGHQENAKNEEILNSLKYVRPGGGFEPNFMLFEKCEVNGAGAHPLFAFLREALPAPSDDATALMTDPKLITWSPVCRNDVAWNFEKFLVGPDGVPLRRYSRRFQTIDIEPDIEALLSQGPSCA

Take `CC(C)n1ncnc1-c1cn2c(n1)-c1ccc(O[C@@H](C)C(N)=O)cc1OCC2`: the Potency result in experiment [1], in experiment [3] and in experiment [4] was “inactive” throughout. The Potency in experiment [2] is 0.934 µM (active). Moreover, the Z-AUC was -1.61 (inactive) in experiment [5], -1.38 in experiment [5] (setting [7]) and -1.69 in experiment [5] (measured here: PEO4 Z-AUC).

With `CCOC(=N)c1nc2ccc3ncnc(Nc4cc(F)c(F)cc4Cl)c3c2s1`, the Potency entry in experiment [1], in experiment [2], in experiment [3] and in experiment [4] was “inactive” each time. For the same compound, the figures for the Z-AUC in experiment [5], in experiment [5] (setting [7]) and in experiment [5] (measured here: PEO4 Z-AUC) were -1.14 (inactive), -1.11 and -1.07, respectively.

With `C=CC(=O)N1CC(N2CCN(C(=O)CNc3cc(C4(C)CC4)c(Cl)cc3O)CC2)C1`, the Potency result in experiment [1], in experiment [3] and in experiment [4] was “inactive” in each case. The Potency in experiment [2] is 23.5 µM (active). The Z-AUC in experiment [5] is -0.243 (inactive); in experiment [5] (setting [7]), -0.485; in experiment [5] (measured here: PEO4 Z-AUC), -0.295.

In the case of `CS(=O)(=O)c1ccc(-c2cnc(NCc3ccco3)n3cnnc23)cc1`, the Potency entry in experiment [1], in experiment [2] and in experiment [6] was “inactive” throughout. Further, the Z-AUC in experiment [5] is 1.04 (inactive); in experiment [5] (setting [7]), 0.794; in experiment [5] (measured here: PEO4 Z-AUC) it was 1.01.
